Compounds without any hit were thinned out: in the full panel of roughly 79,000, 15% have a hit. A number with no mark means an inactive call. The source made the active and inactive calls. No stated cut-off is given here; in the data, active means growth inhibition above about 70%; inactive means the rest.
Assays:
[1] = NCI Yeast Anticancer Drug Screen. Data for the rad50 strain (AID 155);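 further: 0% = growth of vehicle-only cultures of the same strain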; conditions: S. cerevisiae rad50 strain growth inhibition, active compounds read high
Method in brief: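 Vehicle-treated cultures provide the reference for the growth inhibition reported for compound-exposed, repair-deficient yeast.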

[2] = NCI Yeast Anticancer Drug Screen. Data for the mec2-1 strain (AID 157); conditions: S. cerevisiae mec2-1 strain, active compounds read high
Method in brief: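 Yeast mec2-1 mutant treated with compound. Readout: growth inhibition vs vehicle controls.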

[3] = NCI Yeast Anticancer Drug Screen. Data for the cln2 rad14 strain (AID 165);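 further: 0% = growth equal to vehicle treated cultures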; conditions: S. cerevisiae cln2 rad14 strain, active compounds read high
Method in brief: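 cln2 rad14 yeast strain; compound exposure; growth inhibition read vs vehicle controls.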

[4] = NCI Yeast Anticancer Drug Screen. Data for the bub3 strain (AID 167); conditions: S. cerevisiae bub3 mutant strain, active compounds read high
Method in brief: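 Mutant yeast screening strain plus compound; vehicle-treated cultures serve as the 0% inhibition reference.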

[5] = NCI Yeast Anticancer Drug Screen. Data for the mlh1 rad18 strain (AID 175); conditions: S. cerevisiae mlh1 rad18 strain growth inhibition, active compounds read high
Method in brief: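 Yeast w/ defined DNA-repair lesions; compound exposure; growth vs vehicle controls → % inhibition.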

[6] = NCI Yeast Anticancer Drug Screen. Data for the sgs1 mgt1 strain (AID 161);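 further: 0% = growth of cultures given vehicle only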; conditions: S. cerevisiae sgs1 mgt1 strain, active compounds read high
Method in brief: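 Read-out: growth inhibition vs vehicle controls. Cells: mutant yeast strain deficient in DNA damage repair.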

[7] = at 5.0 µM (retest, dose inferred, filed as 0.5)
[8] = at 50.0 µM (retest, dose inferred, filed as 5.0)

Compound	growth inhibition [1, 7] [%]	growth inhibition [1, 8] [%]	growth inhibition ([1]; at 50.0 µM)	growth inhibition [2, 7]	growth inhibition [2, 8]	growth inhibition ([2]; at 50.0 µM)	growth inhibition [3, 7]	growth inhibition [3, 8]	growth inhibition ([3]; at 50.0 µM)	growth inhibition [4, 7]	growth inhibition [4, 8]	growth inhibition ([4]; at 50.0 µM)	growth inhibition [5, 7]	growth inhibition [5, 8]	growth inhibition ([5]; at 50.0 µM)	growth inhibition [6, 7]	growth inhibition [6, 8]	growth inhibition ([6]; at 50.0 µM)
COc1ccccc1/C=C1\S/C(=N/Nc2nc(C)c(C(C)=O)s2)NC1=O	20	29	-14.6%	15%	32%	-3.1%	20%	34%	5.4%	17%	43%	-18%	15%	36%	-7.7%	–	–	–
COc1ccc(N=N/N=c2\sc3cc(OC)ccc3n2C)cc1	–	–	–	3%	46%	5.1%	-2%	63%	24.5%	-5%	36%	-3.4%	-6%	71% (active)	46.8%	-2%	22%	11.9%
CS/C(N)=N/NC(=O)CCC(=O)Nc1cc(Cl)c(Cl)cc1Cl	–	–	–	9%	-2%	3%	13%	13%	15%	4%	4%	-0.85%	5%	3%	19.5%	6%	16%	-10.2%
CC(C)CNc1cc(Cl)nc(N)n1	-1	0	88% (active)	–	–	–	-2%	-6%	91.3% (active)	1%	-2%	59%	-4%	-5%	95.5% (active)	2%	-3%	89.9% (active)
CCCCN(C)C(=S)N/N=C(\C)c1ccccn1	–	–	–	73% (active)	100% (active)	99.8% (active)	95% (active)	98% (active)	99.5% (active)	92% (active)	99% (active)	99.5% (active)	98% (active)	99% (active)	99.7% (active)	97% (active)	99% (active)	99.7% (active)
Cc1nc2c(=O)[nH]c3ccc(Cl)cc3c2o1	3	60	42.5%	–	–	–	7%	12%	77.3% (active)	6%	75% (active)	60.2%	8%	89% (active)	46.2%	9%	90% (active)	40.7%
Nc1ccc(S(=O)(=O)O)c2cccc(S(=O)(=O)O)c12	-2	-2	3.45%	–	–	–	-1%	-7%	71.9% (active)	0%	2%	27.2%	-1%	-2%	-12.9%	-2%	0%	31.5%
O=C(NCCc1c(-c2ccccc2)[nH]c2ccccc12)C(F)(F)F	11	–	46.6%	-3%	–	49.8%	-2%	–	59.2%	-10%	–	72.5% (active)	3%	–	60.3%	10%	–	79.5% (active)

Reference: PubChem BioAssay (NCI)
